From PubChem BioAssay (NCI)
Compounds without any hit were thinned out: in the full panel of roughly 83,000, 20% have a hit.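 Each cell line was grown in a 96-well plate and treated with one concentration of compound for 48 hours. Values below 10 were considered active.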 Values without a mark were called inactive. Calls of active or inactive are those of the source.

Assays:
Test in all cases: NCI-60 one-dose screen, 48 h (100 = growth as untreated, 0 = no growth, -100 = all killed)
Settings in all cases: 10 µM unless noted
[1] = system: SR leukemia
[2] = system: RPMI-8226 leukemia
[3] = system: OVCAR-8 ovarian
[4] = system: OVCAR-5 ovarian
[5] = system: OVCAR-4 ovarian
[6] = system: SK-OV-3 ovarian
[7] = system: IGROV1 ovarian
[8] = system: OVCAR-3 ovarian
[9] = system: HS 578T breast
[10] = system: NCI/ADR-RES ovarian
[11] = system: T-47D breast
[12] = system: MDA-MB-435 melanoma
[13] = system: SW-620 colon
[14] = system: MCF7 breast
[15] = system: HCT-116 colon
[16] = system: HCC-2998 colon
[17] = system: KM12 colon
[18] = system: BT-549 breast

Compound | growth [1] | growth [2] | growth [3] | growth [4] | growth [5] | growth [6] | growth [7] | growth [8] | growth [9] | growth [10] | growth [11] | growth [12] | growth [13] | growth [14] | growth [15] | growth [16] | growth [17] | growth [18]
CCOC(=O)c1ccc(NC2=C(Cl)C(=O)c3nc(C)ccc3C2=O)cc1 | 22.6% | 4.69% (active) | 68.4% | 91.5% | -62.7% (active) | 94.4% | 7.95% (active) | -18.8% (active) | 50.2% | 45.9% | -0.935% (active) | 21.6% | -19.6% (active) | -14.5% (active) | 7.29% (active) | 80.3% | 50.8% | –
COc1ccccc1/C=C1\Oc2ccc(O)c(O)c2C1=O | 99.6% | 93.5% | 94.1% | 105% | 84% | 105% | 98.7% | 102% | 87.9% | 98.5% | 86.3% | 93.4% | – | – | 83.7% | 96.8% | 99.7% | 89.5%
Cc1ccc(C(=O)Nc2ccc(CNCCN3CCOCC3)c(C(F)(F)F)c2)cc1C#Cc1cnc2cccnn12 | -15.7% (active) | -12.8% (active) | 13.3% | 33.5% | 25.1% | 57.7% | 10.6% | 21.6% | -13.3% (active) | 5.66% (active) | 4.34% (active) | -28% (active) | 14.1% | 6.79% (active) | 2.51% (active) | 6.09% (active) | 1.77% (active) | –
Clc1ccc2[nH]cc(-c3cncn3CCc3ccc4c(c3)OCO4)c2c1 | 62.1% | 42.5% | 76% | 76.2% | 33% | 81% | 76.8% | 67.6% | 69.7% | 78.6% | 37.8% | 71.3% | 79.5% | 63% | 63.2% | 89.9% | 74.6% | –
CCN(CC)S(=O)(=O)c1ccc(-c2nc(C(Cl)Cl)nc3cc(C)nn23)cc1 | 9.52% (active) | -7.21% (active) | 12.3% | 41.5% | 34.4% | 18.4% | 12% | 21.1% | 35.6% | 14% | 60.9% | 14.8% | 6.12% (active) | 23.5% | 10% | 23.8% | 8.52% (active) | –
COc1cc(C(C)=C(c2ccc(OCCN(C)C)cc2)c2ccc(OCCN(C)C)cc2)ccc1F | 99.2% | 107% | 104% | 103% | 108% | 102% | 105% | 109% | 101% | 105% | 93.4% | 108% | 104% | 93.8% | 107% | 100% | 109% | –
Cn1cc(-c2cc3ncnc(Nc4ccc(NC(=O)Nc5cc(C(C)(C)C)on5)cc4)c3s2)cn1 | 22.3% | 5.73% (active) | 44.2% | 30.4% | 41% | 20.4% | 19.8% | 54.9% | 14.9% | 61.6% | 1.81% (active) | 17.5% | 24.4% | 18.5% | 12.7% | 74.1% | 15.7% | –
Cc1ccc(/C(N)=N/C(N)=N/c2nc3ccccc3s2)cc1 | 21.1% | 78.3% | 78.8% | 111% | 105% | 134% | 67.3% | 106% | 112% | 31.1% | 80.9% | 103% | 107% | 74% | 86% | 104% | – | –
Fc1ccc2nc(-c3cnn4cccnc34)sc2c1 | 78% | 87.6% | 83.5% | 101% | 63.5% | 81% | 49.2% | 84.2% | 90.1% | 96.6% | 44.2% | 108% | 93.7% | 26.7% | 88.8% | 83% | 79.8% | –
CC1=C(C)C(=O)C(Nc2ccc3c(c2)OCCO3)=C(Br)C1=O | 77.6% | 100% | 100% | 108% | 66.8% | 93.9% | 102% | 109% | 97.3% | 97.3% | 80.5% | 102% | – | 78.2% | 90.6% | 102% | 93.7% | 101%
COc1ccc(/C=N/NC(=O)CSc2nc(-c3cnccn3)cc(-c3cccs3)c2C#N)cc1 | 65.3% | 48.3% | 61.4% | 103% | 92.6% | 75.6% | 90.7% | 90.6% | 64.6% | 65.8% | 68.7% | 81.6% | – | 76.8% | 22.4% | 79.1% | 64.7% | 49.2%
COc1ccc(C2c3[nH]c4ccc(Cl)cc4c3CCN2c2oc(CO)nc2C#N)cc1 (centres undefined) | 17.4% | 46.3% | 45.9% | 78.1% | 69.7% | 101% | 39.4% | 46.7% | 69.1% | 43% | 43.1% | 15.2% | 32.9% | 32% | 32.1% | 57% | 23.4% | –
CCN(CC)CCOc1ccc(C(=C(C)Cc2ccc(OC)cc2)c2ccc(OCCN(CC)CC)cc2)cc1 | -26.6% (active) | -25% (active) | 74.5% | 77.4% | 89.1% | 93.5% | 68.9% | 31.2% | 72.9% | 85.4% | 64.2% | -66.1% (active) | -6.4% (active) | -33.8% (active) | 16.3% | 44.8% | 48.6% | –
CC(=O)Nc1cc(N2CCOCC2)c2nc(NC(=O)c3[nH]c(C)c(Cl)c3Cl)sc2c1 | 28.6% | 55% | 67.1% | 94.7% | -10.8% (active) | 95.5% | 82.5% | 72.3% | 31.3% | 48.9% | 46.9% | 59% | – | 67.1% | 68.5% | 109% | 82.4% | 74.1%
CCCC[n+]1ccc(SCC(=O)n2ccc3ccccc32)c2ccccc21 | 56.3% | 59.5% | 92.7% | 103% | 72.1% | 88.9% | 83.3% | 91.8% | 99.6% | 110% | 73.3% | 101% | 102% | 83% | 93.1% | 109% | 92.5% | –
CN(C)S(=O)(=O)c1ccc(-c2nc(C(Cl)Cl)nc3cc(-c4ccccc4)nn23)cc1 | 36.2% | 86.8% | 60.7% | 90% | 90.5% | 92.2% | 66% | 93.5% | 109% | 69.5% | 89.5% | 81.6% | 49.6% | 72% | 72.3% | 100% | 74% | –
CCOP(=O)(OCC)OC[C@]12CCC(C)(C)CC1C1=CC[C@@H]3[C@@]4(C)CCCNC(C)(C)[C@@H]4CC[C@@]3(C)[C@]1(C)CC2 (some centres undefined) | -24.1% (active) | -1.77% (active) | 90.2% | 102% | 80.9% | 112% | 44.5% | 97.1% | 88.7% | 73.7% | 79.2% | 90.6% | – | 35.1% | 20.4% | 26.6% | 88.7% | 104%
CCNCCOc1ccc(/C(=C(/CC)c2ccc(Cl)cc2)c2ccc(OCCCN(C)C)cc2)cc1 | -36.8% (active) | -36.2% (active) | -81.7% (active) | -93% (active) | -88% (active) | -93.8% (active) | -82.3% (active) | -77.4% (active) | -51.1% (active) | -82.5% (active) | -60.2% (active) | -74.2% (active) | – | -82.5% (active) | -72.4% (active) | -84.2% (active) | -85.3% (active) | -91.7% (active)
